# Source: PubChem BioAssay (Tox21)
# A number with no mark means an inactive call. Records with an inconclusive call do not appear. Entries that show only a call come without a potency. Calls of active or inactive are those of the source. Unless noted, calls follow the shape of the dose curve; as a rule, active = well fitted curve in the direction sought with a large enough effect in the repeat runs; inconclusive = weak or mixed curves; inactive = no such curve, though single readings can be large; an effect the other way counts as inactive or inconclusive.
# Legend:
# [1] = biological target: Thyrotropin receptor (Homo sapiens) (UniProt P16473); test: qHTS assay to identify small molecule agonists of the thyroid stimulating hormone receptor (TSHR) signaling pathway (AID 1224843; calls by dose curve; also: nearly all actives have a fitted effect of over 45% in size)
# Sequence of Thyrotropin receptor (Homo sapiens) (P16473 whole entry, looked up): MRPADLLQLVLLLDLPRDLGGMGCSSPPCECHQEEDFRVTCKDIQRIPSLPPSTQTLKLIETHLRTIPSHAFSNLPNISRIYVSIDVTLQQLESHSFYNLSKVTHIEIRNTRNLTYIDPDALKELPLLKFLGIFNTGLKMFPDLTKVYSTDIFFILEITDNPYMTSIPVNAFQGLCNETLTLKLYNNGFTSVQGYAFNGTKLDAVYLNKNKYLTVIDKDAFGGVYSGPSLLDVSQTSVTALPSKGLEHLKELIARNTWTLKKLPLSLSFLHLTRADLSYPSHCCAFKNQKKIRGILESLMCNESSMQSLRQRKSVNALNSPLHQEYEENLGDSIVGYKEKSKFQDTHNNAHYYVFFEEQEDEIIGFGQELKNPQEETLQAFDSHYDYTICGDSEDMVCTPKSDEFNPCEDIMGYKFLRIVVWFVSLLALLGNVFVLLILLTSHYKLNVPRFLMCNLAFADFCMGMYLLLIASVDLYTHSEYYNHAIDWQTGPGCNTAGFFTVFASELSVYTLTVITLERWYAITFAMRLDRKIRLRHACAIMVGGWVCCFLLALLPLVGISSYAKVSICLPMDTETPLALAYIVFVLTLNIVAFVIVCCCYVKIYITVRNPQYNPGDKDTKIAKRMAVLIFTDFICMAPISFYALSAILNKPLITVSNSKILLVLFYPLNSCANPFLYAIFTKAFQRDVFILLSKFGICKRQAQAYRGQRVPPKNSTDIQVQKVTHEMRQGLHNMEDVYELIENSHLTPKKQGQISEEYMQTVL
# Summary of the method: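 Using 15 concentrations per compound in triplicate, cAMP production was monitored in TSHR-HEK293 cells after 30 min compound incubation at RT; HTRF reagents followed, with fluorescence intensity recorded after 1 h.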
# [2] = qHTS assay to identify small molecule agonists of the hypoxia (HIF-1) signaling pathway - cell viability counter screen (AID 1224844; calls by dose curve; also: nearly all actives have a fitted effect of over 50% in size)
# Summary of the method: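 Cytotoxicity was measured in parallel with the HRE-driven beta-lactamase readout: after 17 hrs of compound exposure at 37C, HRE-bla ME-180 cells received CellTiter-Glo and luminescence was recorded 30 min later.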
# [3] = qHTS assay to identify small molecule agonists of H2AX (AID 1224845; active = well fitted activation curve with a large enough effect in the signal ratio in the repeat runs, not every such curve was filed as active; the % refers to the signal ratio)
# Summary of the method: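 Wild-type CHO-K1 cells plated overnight, then exposed 3 hr at 37C to compounds at 15 concentrations (0.76% DMSO). Lysed, then HTRF anti-pH2AX(S139)-cryptate/anti-H2AX-d2 detection after 24 hr at room temperature; emissions 665 and 620 nm.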
# [4] = qHTS assay to identify small molecule agonists of the hypoxia (HIF-1) signaling pathway (AID 1224846; active = well fitted activation curve with a large enough effect in the signal ratio in the repeat runs, not every such curve was filed as active; the % refers to the signal ratio)
# Summary of the method: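 Compounds from the Tox21 10K library, dissolved in DMSO, are tested for induction of a hypoxia response element–controlled beta-lactamase reporter in ME-180 cells. Exposure lasts 17 hrs at 37C after a 5 hr settling period, followed by CCF4-AM FRET substrate.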
# [5] = qHTS assay to identify small molecule agonists of H2AX - cell viability counter screen (AID 1224847; calls by dose curve; also: top concentration of the series differs between compounds; nearly all actives have a fitted effect of over 30% in size)
# Summary of the method: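 Counter-screen for viability: CellTiter-Glo ATP luminescence read after 3 h compound treatment (15-point titration, 0.76% DMSO final) of CHO-K1 cells at 37C, with 30 min room-temperature reagent incubation.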
# [6] = qHTS RealTime-Glo MT Cell Viability Assay in HepG2 cells - 24 hour (AID 1224867); also: nearly all actives have a fitted effect of over 50% in size
# Summary of the method: (§1)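 HepG2 cells were seeded at 600 cells/well together with NanoLuc luciferase and a cell-permeant prosubstrate, preincubated 5 h at 37 C/5% CO2, then pin-dosed with compounds in DMSO. Nonlytic luminescence from viable cells was read at each time point.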
# [7] = qHTS RealTime-Glo MT Cell Viability Assay in HEK293 cells - 32 hour (AID 1224868); also: nearly all actives have a fitted effect of over 50% in size; also: potency is read from the fitted curve at half-maximal effect
# Summary of the method: (§2)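 HEK293 cells were seeded at 600 cells/well together with NanoLuc luciferase and cell-permeant prosubstrate, preincubated 5 h at 37 C/5% CO2, then given compound in DMSO by pintool. Luminescence from viable-cell prosubstrate reduction was read repeatedly over 40 h.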
# [8] = A CellTox Green Cytotoxicity Assay to monitor cytotoxicity in HEK293 cells - 0 hour (AID 1224869); also: nearly all actives have a fitted effect of over 50% in size
# Summary of the method: (§3)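 Cells (HEK293, 600/well) and dye reagent are dispensed together. After 5 h at 37 C, 23 nL compound is pinned in. Plates stay at 37 C for 40 h with fluorescence read at 0h, 8h, 16h, 24h, 32h and 40h.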
# [9] = qHTS RealTime-Glo MT Cell Viability Assay in HepG2 cells - 40 hour (AID 1224870); also: nearly all actives have a fitted effect of over 50% in size
# Summary of the method: (§4)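 HepG2 cells mixed with RealTime-Glo MT reagents (NanoLuc plus cell-permeant prosubstrate) were seeded at 600 cells/well, incubated 5 h at 37 C/5% CO2, then pinned with compounds in DMSO; nonlytic luminescence tracked viability during 40 h treatment.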
# [10] = A CellTox Green Cytotoxicity Assay to monitor cytotoxicity in HEK293 cells - 40 hour (AID 1224871); also: nearly all actives have a fitted effect of over 45% in size
# Summary of the method: as §3
# [11] = qHTS RealTime-Glo MT Cell Viability Assay in HEK293 cells - 16 hour (AID 1224872); also: nearly all actives have a fitted effect of over 50% in size; also: potency is read from the fitted curve at half-maximal effect
# Summary of the method: as §2
# [12] = qHTS RealTime-Glo MT Cell Viability Assay in HepG2 cells - 8 hour (AID 1224873); also: nearly all actives have a fitted effect of over 55% in size
# Summary of the method: as §4
# [13] = qHTS RealTime-Glo MT Cell Viability Assay in HEK293 cells - 40 hour (AID 1224874); conditions: RealTime-Glo luminescence; max response: active compounds read low; also: nearly all actives have a fitted effect of over 50% in size; also: potency is read from the fitted curve at half-maximal effect
# Summary of the method: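 Real-time viability in HEK293: signal arises when living cells convert a prosubstrate for NanoLuc in the medium, so luminescence tracks viable cell number. Compound (23 nL, DMSO) added 5 h post-seeding; kinetic reads at 0–40 h, 37 C.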
# [14] = A CellTox Green Cytotoxicity Assay to monitor cytotoxicity in HEK293 cells - 24 hour (AID 1224875); also: nearly all actives have a fitted effect of over 45% in size
# Summary of the method: as §3
# [15] = A CellTox Green Cytotoxicity Assay to monitor cytotoxicity in HepG2 cells - 16 hour (AID 1224876); also: nearly all actives have a fitted effect of over 45% in size
# Summary of the method: (§5)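 Cells and non-lytic dye reagent are dispensed together (600 HepG2 cells/well) and incubated 5 h before DMSO compound transfer. Kinetic fluorescence is then recorded in the same wells during 40 h at 37 C.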
# [16] = qHTS RealTime-Glo MT Cell Viability Assay in HepG2 cells - 32 hour (AID 1224877); also: nearly all actives have a fitted effect of over 55% in size
# Summary of the method: as §1
# [17] = A CellTox Green Cytotoxicity Assay to monitor cytotoxicity in HepG2 cells - 24 hour (AID 1224878); also: nearly all actives have a fitted effect of over 45% in size
# Summary of the method: as §5
# [18] = A CellTox Green Cytotoxicity Assay to monitor cytotoxicity in HepG2 cells - 40 hour (AID 1224879); also: nearly all actives have a fitted effect of over 40% in size
# Summary of the method: as §5
# [19] = qHTS assay to identify small molecule agonists of the estrogen related receptor (ERR) signaling pathway from Tox21 library (AID 1224849; calls by dose curve; also: nearly all actives have a fitted effect of over 15% in size); conditions: ERR reporter cell line, ONE-Glo luciferase, 18 h; at 92.4 µM (top of the series) unless noted
# Summary of the method: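 Cells carrying the ERR reporter were plated and allowed to settle for 6 h, exposed to library compounds for 18 h at 37 C, then lysed with ONE-Glo and luminescence measured.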
# [20] = qHTS assay to identify small molecule antagonists of the estrogen related receptor (ERR) signaling pathway from Tox21 library (AID 1224848); also: nearly all actives have a fitted effect of over 50% in size
# Summary of the method: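 Tox21 10K compounds in DMSO tested for ERR pathway antagonism in NTP's ERR cell line; 18 h, 37 C exposure; ONE-Glo luminescence.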
compound,measurement,setting,value
CCOc1cc([N+](=O)[O-])c(OCC)cc1N1CCOCC1,Potency,[1],inactive
same,outcome,[2],inactive
same,outcome,[3],inactive
same,outcome,[4],inactive
same,Potency,[5],inactive
same,outcome,[6],inactive
same,Potency,[7],15.5 µM (active)
same,outcome,[8],inactive
same,outcome,[9],inactive
same,Potency,[10],inactive
same,Potency,[11],19.5 µM (active)
same,outcome,[12],inactive
same,Potency,[13],15.5 µM (active)
same,outcome,[14],inactive
same,outcome,[15],inactive
same,outcome,[16],inactive
same,outcome,[17],inactive
same,Potency,[18],inactive
Nc1cccc(O)c1,Potency,[1],inactive
same,outcome,[2],inactive
same,outcome,[3],inactive
same,outcome,[4],inactive
same,Potency,[5],inactive
same,outcome,[6],inactive
same,Potency,[7],inactive
same,outcome,[8],inactive
same,outcome,[9],inactive
same,Potency,[10],inactive
same,Potency,[11],inactive
same,outcome,[12],inactive
same,max response,[13],3.53%
same,outcome,[14],inactive
same,outcome,[15],inactive
same,outcome,[16],inactive
same,outcome,[17],inactive
same,Potency,[18],inactive
CC(C)c1ccc2cc(C(C)C)ccc2c1,Potency,[1],inactive
same,outcome,[2],inactive
same,outcome,[3],inactive
same,outcome,[4],inactive
same,Potency,[5],inactive
same,outcome,[6],inactive
same,Potency,[7],inactive
same,outcome,[8],inactive
same,outcome,[9],inactive
same,Potency,[10],inactive
same,Potency,[11],inactive
same,outcome,[12],inactive
same,max response,[13],11.1%
same,outcome,[14],inactive
same,outcome,[15],inactive
same,outcome,[17],inactive
CN(C)CCOCCO,Potency,[1],inactive
same,outcome,[2],inactive
same,outcome,[3],inactive
same,outcome,[4],inactive
same,Potency,[5],inactive
same,"activity change, positive = activation",[19],6.59%
same,outcome,[6],inactive
same,Potency,[7],inactive
same,outcome,[8],inactive
same,outcome,[9],inactive
same,Potency,[10],inactive
same,Potency,[11],inactive
same,outcome,[12],inactive
same,max response,[13],-8.11%
same,outcome,[14],inactive
same,outcome,[15],inactive
same,outcome,[16],inactive
same,outcome,[17],inactive
same,Potency,[18],inactive
CCNC(=O)C1CC(C)CCC1C(C)C (stereo not drawn),Potency,[1],inactive
same,outcome,[2],inactive
same,outcome,[3],inactive
same,outcome,[4],inactive
same,Potency,[5],inactive
same,"activity change, positive = activation",[19],-8.38%
same,outcome,[6],inactive
same,Potency,[7],inactive
same,outcome,[8],inactive
same,outcome,[9],inactive
same,Potency,[10],inactive
same,Potency,[11],inactive
same,outcome,[12],inactive
same,max response,[13],2.62%
same,outcome,[14],inactive
same,outcome,[15],inactive
same,outcome,[16],inactive
same,outcome,[17],inactive
Oc1ccccc1-c1nnco1,Potency,[1],inactive
same,outcome,[2],inactive
same,outcome,[3],inactive
same,outcome,[4],inactive
same,Potency,[5],inactive
same,outcome,[6],inactive
same,Potency,[7],inactive
same,outcome,[8],inactive
same,outcome,[9],inactive
same,Potency,[10],inactive
same,Potency,[11],inactive
same,outcome,[12],inactive
same,max response,[13],2.75%
same,outcome,[14],inactive
same,outcome,[15],inactive
same,outcome,[16],inactive
COc1ccc2nc(SCc3ncc(C)c(OC)c3C)[nH]c2c1,Potency,[1],inactive
same,outcome,[2],inactive
same,outcome,[3],inactive
same,outcome,[4],inactive
same,Potency,[5],inactive
same,Potency,[20],inactive
same,"activity change, positive = activation",[19],-13.6% [at 42.5 µM]
same,outcome,[6],inactive
same,outcome,[8],inactive
same,Potency,[10],inactive
same,outcome,[12],inactive
same,outcome,[15],inactive
same,outcome,[16],inactive
